The values that follow come from PubChem BioAssay AID818 (SRMLSC, 2007).

Among all 140,000 compounds or so, about 2,100 (1.5%) were called active. Many of the other results were omitted from the sample, so actives are more common in it than they were. Values without a mark were called inactive.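 The calls were made as follows: active = viability at or under a set limit, the compound median less 4 SD (cut at about 6% in these data); inactive = the rest.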

This assay in a line: primary screen for suppressors of beta-catenin knockout HCT116 cell growth, colon tumor, human (AID 818).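 Also: 0% = Hyamine 1622 control at 20 µM and 100% = untreated cell control.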 To be noted: CellTiter-Glo, 60 h, at 10 µM, stronger effect = lower value.
Turning to `CN(c1ccccc1)S(=O)(=O)c1ccc(Cl)c(C(=O)NCCc2c[nH]c3ccccc23)c1`, the viability was 78.7%.

As to `O=C(Nc1cc(N2CCOCC2)ncn1)NC1(C(F)(F)F)Oc2ccc(Cl)cc2O1` (stereo unspecified), the viability was 76.8%. In the case of `Cc1ccc(-c2csc(NNC(=O)c3ccccc3)n2)cc1` it was 13.8%; in that of `C=CCc1cccc2cc(C(=O)OCC)c(=O)oc12`, 97.7%; in that of `CCOC(=O)c1c(C)[nH]c2c1-c1ccccc1C(=O)C2=O`, 1.06% (active). Next, `CC1CCN(c2ccc(C(=O)NCc3ccc4c(c3)OCO4)cc2[N+](=O)[O-])CC1`: 94.5%; `COc1cccc2cc(C(=O)N3CCN(C(=O)c4ccccc4)CC3)c(=O)oc12`: 100%.

In the case of `Cc1cc(-c2n[nH]c(=S)n2/N=C/C(Br)=C/c2ccccc2)n[nH]1`, the viability is 2.95% (active).

Take `CN(C)S(=O)(=O)c1cccc(C(=O)Nc2cccnc2)c1`: the viability is 97.9%. In the case of `CCCCCC(=O)Nc1ccc(C(=O)N/N=C/c2ccc([N+](=O)[O-])cc2)cc1` it was 4.26% (active); in that of `CCOC(=O)c1cnc(-c2ccccc2)nc1Oc1ccc(C)cc1`, 89.3%; in that of `CCNS(=O)(=O)c1ccc(NC(=O)c2cncc(Br)c2)cc1`, 97.6%. Next, `CCc1cccc(C)c1NC(=O)COC(=O)Cc1ccsc1`: 80.8%; `CCC(C(=O)OCC(=O)Nc1ccccc1-c1ccccc1)c1ccccc1` (stereo unspecified): 92.8%. On to `COc1ccc(C(=O)OCC(=O)NC(=O)CCSc2ccccc2)cc1`, for which the viability was 97.4%. Next, `CC(C)CCNC(=O)c1cccnc1Sc1ccccc1`: 96.4%. As for `Cc1ccc(C(=O)NCC2CCCO2)o1` (stereo unspecified), the viability was 106%. Next, `CC(=O)N1CC(C)c2scc(C)[n+]2-c2ccccc21` (stereo unspecified): 91.2%. With `Cc1ccc(/C=N/NC(=O)C2=NNC(c3ccccc3)(c3ccccc3)C2)c(O)c1`, the viability is 4.68% (active). As for `Cc1cc(C(=O)NNC(=S)NC(C)c2ccccc2)cs1` (stereo unspecified), the viability is 88.5%. Next, `O=C(COC(=O)/C=C/c1ccc(S(=O)(=O)N2CCCCCC2)cc1)NCc1ccccc1Cl`: 106%; `COc1ccc(C2NC(=S)NC3=C2CCc2ccccc23)cc1OC` (stereo unspecified): 81.8%. Next, `N#CC1=C(N)Oc2c(sc3ccccc23)C1c1ccco1` (stereo unspecified): 3.24% (active). Next, `CC(=O)c1sc(NC(=O)c2cccc3ccccc23)nc1C`: 87.1%.

Regarding `O=C(Cc1cccc2ccccc12)NCCC1=CCCCC1`, the viability was 85.5%. In the case of `COc1ccc2nc(Nc3nc4cc5c(cc4s3)OCCO5)sc2c1` it was 90.5%. On to `O=C(Nc1ccc([N+](=O)[O-])cc1)C1(c2ccccc2)CCOCC1`, for which the viability was 94.8%. In the case of `CCCCCC(=O)NC(=S)NNC(=O)c1ccc([N+](=O)[O-])cc1` it was 42.3%; in that of `COc1cccc2cc(C(=O)N(C)C)c(=O)oc12`, 1.59% (active); in that of `Cc1csc(NC(=O)CN2CCCCCC2)n1`, 93.4%. Next, `CC1(c2ccccc2)CC(C)(C)N(C(=O)c2cc([N+](=O)[O-])cc([N+](=O)[O-])c2)c2ccccc21` (stereo unspecified): 69%; `O=C(CSC(=S)N1CCOCC1)c1ccccc1`: 98.3%; `COc1ccc(C(CCNCc2ccccc2F)c2ccc(F)cc2)cc1` (stereo unspecified): 9.17%. As to `Cc1cccc(NC(=O)NC(=S)NC(=O)c2ccccc2)c1`, the viability is 102%. In the case of `COC(=O)Cn1c(=NC(=O)c2cc(OC)c(OC)c(OC)c2)sc2cc(OC)ccc21` it was 81.5%; in that of `CN1CCN(C(=O)/C(=C\c2cccs2)NC(=O)c2cccs2)CC1`, 90.3%. As for `CCOc1ccc(NC(=S)N2CCC(N(C)CC3CCCO3)CC2)cc1` (stereo unspecified), the viability was 96.9%. As to `COC(=O)c1c(NC(=O)CN2CCN(S(=O)(=O)c3ccccc3[N+](=O)[O-])CC2)sc2c1CCC(C)C2` (stereo unspecified), the viability is 90.5%. For `CCCCc1nc(NCc2ccccc2)c(C#N)c2c1CCCC2`, the viability is 81%. On to `O=C(Nc1ccccc1F)c1ccccc1-c1ccc(C(F)(F)F)cc1`, for which the viability was 77.4%.

With `CCOc1ncccc1C(=O)N(CC)CC(=O)Nc1ccc(NC(C)=O)cc1`, the viability was 104%.

Consider `C=CCn1c(SCC(N)=O)nnc1-c1cc2c(s1)CCC(CC)C2` (stereo unspecified), for which the viability was 91.1%. Next, `O=C(/C=C/NCc1ccc(F)cc1)c1ccccc1`: 87.5%; `O=C(Nc1ccccc1)/C(=C/c1ccc([N+](=O)[O-])cc1)NC(=O)c1ccccc1`: 87.1%. `O=C(CN1CCN(c2ccc(O)cc2)CC1)NC1CCCc2ccccc21` (stereo unspecified): the viability is 74%.

Turning to `CCN(/N=C/c1ccc(N(C)C)cc1)c1nc2ccccc2[nH]1`, the viability was 87.6%. Regarding `COc1cc(Cl)c(C)cc1NC(=O)COC(=O)c1cc(SC)ccc1Cl`, the viability is 79.6%.

Take `CCN1/C(=C/c2ccc3ccc(C)cc3[n+]2CC)Sc2ccccc21`: the viability was 2.41% (active). As to `CCCCCCc1cc2cc(-c3nnc(-c4ccccc4)o3)c(=O)oc2cc1O`, the viability was 1.64% (active). For `NNc1nc2c(Cl)cccc2s1`, the viability was 83.6%. In the case of `CCOC(=O)c1cc2n(c1C)-c1ccccc1C2=O` it was 90.9%; in that of `CC(C)CC[n+]1ccn(C2=C([O-])c3ccccc3C(=O)/C2=N\S(=O)(=O)c2ccccc2)c1`, 2.01% (active); in that of `CCCN1C(=O)C(Cc2nc3ccccc3c(=O)n2-c2ccccc2)c2cc(C)ccc21` (stereo unspecified), 74.7%.

For the compound `COc1ccc(NS(=O)(=O)c2cc(NC(=O)/C=C/c3cc(OC)c(OC)c(OC)c3)ccc2N2CCCCC2)cc1`, the viability is 89.5%.

Turning to `N#C/C(=C\C1=C(N2CCOCC2)C(=C\c2ccccc2)/CC1)C(=O)Nc1ccccc1F`, the viability was 65.8%. In the case of `CCOC(=O)CN(Cc1ccc(OC)c(OC)c1)S(=O)(=O)c1ccc(OC)cc1`, the viability is 91.4%. Next, `Cc1nc(-c2ccccc2)sc1C(=O)/C=C/c1ccccc1`: 4.4% (active); `O=C1CCCC2=C1C(c1ccccc1)n1c(s/c(=C/c3cccc(F)c3)c1=O)=N2` (stereo unspecified): 83.9%; `CC(C)(C)NC(=O)C(=O)NCc1ccncc1`: 98.5%.

For `O=C(/C=C/c1ccc(Cl)cc1Cl)c1cccnc1`, the viability is 0.88% (active).

For the compound `COc1cccc(/C=N/NC(=O)c2cccc([N+](=O)[O-])c2)c1OS(=O)(=O)c1ccc(C)cc1`, the viability is 80.7%. In the case of `C/C(=N\NC(=O)c1cc2c(s1)CCC(C)C2)c1cccnc1` (stereo unspecified) it was 66.6%; in that of `Oc1c(Cl)cc(Cl)c(Cl)c1Cc1c(O)c(Cl)cc(Cl)c1Cl`, 4.83% (active); in that of `Cc1c(Cl)c([N+](=O)[O-])nn1CCCC(=O)Nc1cc(Cl)ccc1Cl`, 91.2%. In the case of `CN(CC(=O)Nc1ccc(S(=O)(=O)N2CCCC2)cc1)Cc1ccc(Cl)c(Cl)c1` it was 65.4%; in that of `N#C/C(=C(/O)COc1cccc2ccccc12)c1nc2ccccc2[nH]1`, 79.3%; in that of `O=C1CCCCC(=O)c2ccccc2N1`, 101%. Next, `S=c1[nH]nc(-c2cccnc2)n1/N=C/C(Cl)=C\c1ccccc1`: 10.2%; `Cn1c(C(=O)NCCN2CCc3ccccc3C2)cc2c(=O)[nH]c3ccccc3c21`: 87.4%; `CSCC[C@H](NC(=O)OC(C)(C)C)C(=O)N/N=C/c1cc2ccc(C)cc2nc1Cl`: 1.02% (active). In the case of `CC(C)(C)c1nnc(N/N=C/c2ccc(O)cc2)n(N)c1=O`, the viability was 90.8%.

Consider `O=C(/C=C/c1cccs1)NCc1cccnc1`, for which the viability was 91.2%. Next, `NC(N)=N/N=C/c1ccc(OCc2ccc(Cl)cc2Cl)cc1`: 1.64% (active); `COc1ccc(C(=O)O/N=C(\N)Cc2ccc(Cl)cc2Cl)cc1OC`: 79.8%; `COc1ccc(C/C(C)=N/NC(=O)c2ccncc2)cc1`: 91.1%. In the case of `Cc1cc(Br)ccc1SCC(=O)OCC(=O)NCc1ccc2c(c1)OCO2` it was 85.9%. Regarding `CCN1CN(Cc2ccccc2)CNC1=S`, the viability was 94.5%. Consider `COc1ccc(C2COC(=O)C2=N)c(NC(=O)c2ccccc2)c1` (stereo unspecified), for which the viability is 79.1%. Next, `CCOC(=O)C(NC(=O)CC(C)C)(Nc1sc2c(c1C(N)=O)CCCC2)C(F)(F)F` (stereo unspecified): 97.2%; `Cc1ccc(C)c(NC(CC(=O)c2ccccc2)C(=O)OCC(=O)c2cccs2)c1` (stereo unspecified): 86.5%; `COc1ccc2nc(Nc3nc4ccc(NC(C)=O)cc4s3)sc2c1`: 2.25% (active).

As to `CCOC(=O)c1cnc(-n2nc(C)cc2C)nc1-n1nc(C)cc1C`, the viability was 103%. Regarding `COc1cc(NS(=O)(=O)c2ccccc2)ccc1-n1nc(C)cc1C`, the viability was 101%. Next, `CC(=O)c1c(O)cc2n(c1=O)-c1ccc(Cl)cc1C2(C)C`: 91.5%. Next, `COc1cccc(CNCCc2c[nH]c3ccccc23)c1OCc1ccccc1F`: 0.88% (active). In the case of `O=C(CN1C(=O)C2C3CCC(C3)C2C1=O)Oc1ccc2ccccc2c1` (stereo unspecified) it was 85.5%; in that of `CN(Cc1ccccc1)Cc1ccccc1F`, 83%; in that of `CN(C)CCCn1c(N)c(C#N)c2nc(C#N)c(C#N)nc21`, 5.78% (active). With `Cc1ccc(NC(=O)c2oc(=O)c3ccccc3c2-c2ccccc2)c(C)c1`, the viability was 38.7%. In the case of `COc1ccc(CCN(C(=O)COc2ccccc2)c2nc(-c3ccccc3)cs2)cc1OC` it was 77.2%. Next, `Cc1cc(C)c2nc3nc(C)cc(C)c3c(N)c2c1`: 1.48% (active).
